# Molecular target: AgAbp1
# Assay: SPOT peptide array binding signal intensity (averaged, normalized) (arbitrary units (background-subtracted, floor 0; scale differs between SH3 domains)); higher = stronger binding of the SH3 domain to the peptide
# Outline: (§1)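 To measure binding, SH3 domains from four yeast species were fused to GST, expressed in E. coli BL21(DE3) and purified on glutathione Sepharose. Each domain was incubated at 10 μg/ml overnight at 4°C on cellulose membranes with synthetic 15-mer peptides whose cysteines were replaced by serines. Anti-GST antibody, an HRP anti-mouse secondary and luminol were used for detection, and images were quantified with Genespotter. Reported binding signal is normalized, background-subtracted spot intensity averaged over replicates, in arbitrary units that differ between domains.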
row,Binder,SPOT peptide array binding signal intensity
1,NMLSRPRLAKLPSIR,124

# Molecular target: AgBbc1
# Assay: as above
# Outline: as §1
row,Binder,SPOT peptide array binding signal intensity
1,NMLSRPRLAKLPSIR,16.5

# Molecular target: AgBem1-D1
# Assay: as above
# Outline: as §1
row,Binder,SPOT peptide array binding signal intensity
1,NMLSRPRLAKLPSIR,394

# Molecular target: AgBzz1-D1
# Assay: as above
# Outline: as §1
row,Binder,SPOT peptide array binding signal intensity
1,NMLSRPRLAKLPSIR,23

# Molecular target: AgBzz1-D2
# Assay: as above
# Outline: as §1
row,Binder,SPOT peptide array binding signal intensity
1,NMLSRPRLAKLPSIR,3

# Molecular target: AgCyk3
# Assay: as above
# Outline: as §1
row,Binder,SPOT peptide array binding signal intensity
1,NMLSRPRLAKLPSIR,≤ 0

# Molecular target: AgFus1
# Assay: as above
# Outline: as §1
row,Binder,SPOT peptide array binding signal intensity
1,NMLSRPRLAKLPSIR,458

# Molecular target: AgHof1
# Assay: as above
# Outline: as §1
row,Binder,SPOT peptide array binding signal intensity
1,NMLSRPRLAKLPSIR,331

# Molecular target: AgHse1
# Assay: as above
# Outline: as §1
row,Binder,SPOT peptide array binding signal intensity
1,NMLSRPRLAKLPSIR,2140

# Molecular target: AgLsb1
# Assay: as above
# Outline: as §1
row,Binder,SPOT peptide array binding signal intensity
1,NMLSRPRLAKLPSIR,3.25

# Molecular target: AgLsb4
# Assay: as above
# Outline: as §1
row,Binder,SPOT peptide array binding signal intensity
1,NMLSRPRLAKLPSIR,59

# Molecular target: AgMyo5
# Assay: as above
# Outline: as §1
row,Binder,SPOT peptide array binding signal intensity
1,NMLSRPRLAKLPSIR,≤ 0

# Molecular target: AgNbp2
# Assay: as above
# Outline: as §1
row,Binder,SPOT peptide array binding signal intensity
1,NMLSRPRLAKLPSIR,362

# Molecular target: AgRvs167
# Assay: as above
# Outline: as §1
row,Binder,SPOT peptide array binding signal intensity
1,NMLSRPRLAKLPSIR,4.33

# Molecular target: AgSho1
# Assay: as above
# Outline: as §1
row,Binder,SPOT peptide array binding signal intensity
1,NMLSRPRLAKLPSIR,388

# Molecular target: AgSla1-D1-D2
# Assay: as above
# Outline: as §1
row,Binder,SPOT peptide array binding signal intensity
1,NMLSRPRLAKLPSIR,27

# Molecular target: AgSla1-D3
# Assay: as above
# Outline: as §1
row,Binder,SPOT peptide array binding signal intensity
1,NMLSRPRLAKLPSIR,4.5

# Molecular target: CaAbp1-D1
# Assay: as above
# Outline: as §1
row,Binder,SPOT peptide array binding signal intensity
1,NMLSRPRLAKLPSIR,822

# Molecular target: CaAbp1-D2
# Assay: as above
# Outline: as §1
row,Binder,SPOT peptide array binding signal intensity
1,NMLSRPRLAKLPSIR,754

# Molecular target: CaBbc1
# Assay: as above
# Outline: as §1
row,Binder,SPOT peptide array binding signal intensity
1,NMLSRPRLAKLPSIR,165

# Molecular target: CaBem1-D1
# Assay: as above
# Outline: as §1
row,Binder,SPOT peptide array binding signal intensity
1,NMLSRPRLAKLPSIR,526

# Molecular target: CaBzz1-D1
# Assay: as above
# Outline: as §1
row,Binder,SPOT peptide array binding signal intensity
1,NMLSRPRLAKLPSIR,184

# Molecular target: CaBzz1-D2
# Assay: as above
# Outline: as §1
row,Binder,SPOT peptide array binding signal intensity
1,NMLSRPRLAKLPSIR,69.8

# Molecular target: CaCyk3
# Assay: as above
# Outline: as §1
row,Binder,SPOT peptide array binding signal intensity
1,NMLSRPRLAKLPSIR,46

# Molecular target: CaFus1
# Assay: as above
# Outline: as §1
row,Binder,SPOT peptide array binding signal intensity
1,NMLSRPRLAKLPSIR,1210

# Molecular target: CaHof1
# Assay: as above
# Outline: as §1
row,Binder,SPOT peptide array binding signal intensity
1,NMLSRPRLAKLPSIR,0.25

# Molecular target: CaHse1
# Assay: as above
# Outline: as §1
row,Binder,SPOT peptide array binding signal intensity
1,NMLSRPRLAKLPSIR,183

# Molecular target: CaLsb1
# Assay: as above
# Outline: as §1
row,Binder,SPOT peptide array binding signal intensity
1,NMLSRPRLAKLPSIR,2

# Molecular target: CaLsb4
# Assay: as above
# Outline: as §1
row,Binder,SPOT peptide array binding signal intensity
1,NMLSRPRLAKLPSIR,290

# Molecular target: CaMyo5
# Assay: as above
# Outline: as §1
row,Binder,SPOT peptide array binding signal intensity
1,NMLSRPRLAKLPSIR,46.5

# Molecular target: CaNbp2
# Assay: as above
# Outline: as §1
row,Binder,SPOT peptide array binding signal intensity
1,NMLSRPRLAKLPSIR,1250

# Molecular target: CaRvs167
# Assay: as above
# Outline: as §1
row,Binder,SPOT peptide array binding signal intensity
1,NMLSRPRLAKLPSIR,97.2

# Molecular target: CaRvs167-3
# Assay: as above
# Outline: as §1
row,Binder,SPOT peptide array binding signal intensity
1,NMLSRPRLAKLPSIR,60.5

# Molecular target: CaSho1
# Assay: as above
# Outline: as §1
row,Binder,SPOT peptide array binding signal intensity
1,NMLSRPRLAKLPSIR,1490

# Molecular target: CaSla1-D1-D2
# Assay: as above
# Outline: as §1
row,Binder,SPOT peptide array binding signal intensity
1,NMLSRPRLAKLPSIR,663

# Molecular target: CaSla1-D3
# Assay: as above
# Outline: as §1
row,Binder,SPOT peptide array binding signal intensity
1,NMLSRPRLAKLPSIR,254

# Molecular target: ScAbp1
# Assay: as above
# Outline: as §1
row,Binder,SPOT peptide array binding signal intensity
1,NMLSRPRLAKLPSIR,424

# Molecular target: ScBbc1
# Assay: as above
# Outline: as §1
row,Binder,SPOT peptide array binding signal intensity
1,NMLSRPRLAKLPSIR,3.5

# Molecular target: ScBem1-D1
# Assay: as above
# Outline: as §1
row,Binder,SPOT peptide array binding signal intensity
1,NMLSRPRLAKLPSIR,21

# Molecular target: ScBzz1-D1
# Assay: as above
# Outline: as §1
row,Binder,SPOT peptide array binding signal intensity
1,NMLSRPRLAKLPSIR,22

# Molecular target: ScBzz1-D2
# Assay: as above
# Outline: as §1
row,Binder,SPOT peptide array binding signal intensity
1,NMLSRPRLAKLPSIR,29.5

# Molecular target: ScCyk3
# Assay: as above
# Outline: as §1
row,Binder,SPOT peptide array binding signal intensity
1,NMLSRPRLAKLPSIR,35

# Molecular target: ScFus1
# Assay: as above
# Outline: as §1
row,Binder,SPOT peptide array binding signal intensity
1,NMLSRPRLAKLPSIR,826

# Molecular target: ScHof1
# Assay: as above
# Outline: as §1
row,Binder,SPOT peptide array binding signal intensity
1,NMLSRPRLAKLPSIR,28

# Molecular target: ScHse1
# Assay: as above
# Outline: as §1
row,Binder,SPOT peptide array binding signal intensity
1,NMLSRPRLAKLPSIR,2110

# Molecular target: ScLsb1
# Assay: as above
# Outline: as §1
row,Binder,SPOT peptide array binding signal intensity
1,NMLSRPRLAKLPSIR,71.5

# Molecular target: ScLsb2
# Assay: as above
# Outline: as §1
row,Binder,SPOT peptide array binding signal intensity
1,NMLSRPRLAKLPSIR,≤ 0

# Molecular target: ScLsb3
# Assay: as above
# Outline: as §1
row,Binder,SPOT peptide array binding signal intensity
1,NMLSRPRLAKLPSIR,570

# Molecular target: ScLsb4
# Assay: as above
# Outline: as §1
row,Binder,SPOT peptide array binding signal intensity
1,NMLSRPRLAKLPSIR,112

# Molecular target: ScMyo3
# Assay: as above
# Outline: as §1
row,Binder,SPOT peptide array binding signal intensity
1,NMLSRPRLAKLPSIR,13.5

# Molecular target: ScMyo5
# Assay: as above
# Outline: as §1
row,Binder,SPOT peptide array binding signal intensity
1,NMLSRPRLAKLPSIR,≤ 0

# Molecular target: ScNbp2
# Assay: as above
# Outline: as §1
row,Binder,SPOT peptide array binding signal intensity
1,NMLSRPRLAKLPSIR,370

# Molecular target: ScPex13
# Assay: as above
# Outline: as §1
row,Binder,SPOT peptide array binding signal intensity
1,NMLSRPRLAKLPSIR,142

# Molecular target: ScRvs167
# Assay: as above
# Outline: as §1
row,Binder,SPOT peptide array binding signal intensity
1,NMLSRPRLAKLPSIR,43

# Molecular target: ScSho1
# Assay: as above
# Outline: as §1
row,Binder,SPOT peptide array binding signal intensity
1,NMLSRPRLAKLPSIR,962

# Molecular target: ScSla1-D1-D2
# Assay: as above
# Outline: as §1
row,Binder,SPOT peptide array binding signal intensity
1,NMLSRPRLAKLPSIR,389

# Molecular target: ScSla1-D3
# Assay: as above
# Outline: as §1
row,Binder,SPOT peptide array binding signal intensity
1,NMLSRPRLAKLPSIR,418

# Molecular target: SpAbp1-D1
# Assay: as above
# Outline: as §1
row,Binder,SPOT peptide array binding signal intensity
1,NMLSRPRLAKLPSIR,610

# Molecular target: SpBbc1
# Assay: as above
# Outline: as §1
row,Binder,SPOT peptide array binding signal intensity
1,NMLSRPRLAKLPSIR,1

# Molecular target: SpBzz1-D1
# Assay: as above
# Outline: as §1
row,Binder,SPOT peptide array binding signal intensity
1,NMLSRPRLAKLPSIR,333

# Molecular target: SpBzz1-D2
# Assay: as above
# Outline: as §1
row,Binder,SPOT peptide array binding signal intensity
1,NMLSRPRLAKLPSIR,13

# Molecular target: SpCyk3
# Assay: as above
# Outline: as §1
row,Binder,SPOT peptide array binding signal intensity
1,NMLSRPRLAKLPSIR,3

# Molecular target: SpHof1
# Assay: as above
# Outline: as §1
row,Binder,SPOT peptide array binding signal intensity
1,NMLSRPRLAKLPSIR,100

# Molecular target: SpHof1-2
# Assay: as above
# Outline: as §1
row,Binder,SPOT peptide array binding signal intensity
1,NMLSRPRLAKLPSIR,59.2

# Molecular target: SpHof1-3
# Assay: as above
# Outline: as §1
row,Binder,SPOT peptide array binding signal intensity
1,NMLSRPRLAKLPSIR,1590

# Molecular target: SpHse1
# Assay: as above
# Outline: as §1
row,Binder,SPOT peptide array binding signal intensity
1,NMLSRPRLAKLPSIR,2030

# Molecular target: SpLsb1
# Assay: as above
# Outline: as §1
row,Binder,SPOT peptide array binding signal intensity
1,NMLSRPRLAKLPSIR,10.5

# Molecular target: SpLsb4
# Assay: as above
# Outline: as §1
row,Binder,SPOT peptide array binding signal intensity
1,NMLSRPRLAKLPSIR,859

# Molecular target: SpMyo1
# Assay: as above
# Outline: as §1
row,Binder,SPOT peptide array binding signal intensity
1,NMLSRPRLAKLPSIR,24.8

# Molecular target: SpNbp2
# Assay: as above
# Outline: as §1
row,Binder,SPOT peptide array binding signal intensity
1,NMLSRPRLAKLPSIR,577

# Molecular target: SpPex13
# Assay: as above
# Outline: as §1
row,Binder,SPOT peptide array binding signal intensity
1,NMLSRPRLAKLPSIR,74

# Molecular target: SpRvs167
# Assay: as above
# Outline: as §1
row,Binder,SPOT peptide array binding signal intensity
1,NMLSRPRLAKLPSIR,32.2

# Molecular target: SpSla1-D1-D2
# Assay: as above
# Outline: as §1
row,Binder,SPOT peptide array binding signal intensity
1,NMLSRPRLAKLPSIR,8

# Molecular target: SpSla1-D3
# Assay: as above
# Outline: as §1
row,Binder,SPOT peptide array binding signal intensity
1,NMLSRPRLAKLPSIR,194

# Reference: the supplement of paper PMC4466140
